Measurements as given in ChEMBL document CHEMBL3988442, “University of Dundee, Small-Polar-MMV Screening Library” (2021).
Screen size: about 48,000 compounds; about 13,000 (27%) showed an effect of 50% or more. Some of the results follow.

Tested on: Wolbachia pipientis
Assay: Anti-Wolbachia Cell-Based Screen
Type: functional
Set-up: scale not given: in the data most compounds retested in dose-response had high values
Details: 5 µM

Row | SMILES | Percent Effect [%]
1 | COc1ccccc1CN1CC(OC)CN(C(=O)OCC(C)C)CC1=O (stereo not drawn) | 116.7
2 | O=C(c1cccnc1)N1CCc2c(nc(N3CCCC3)[nH]c2=O)C1 | 113.8
3 | Cc1nc(C(C)NC(=O)NCc2nccn2CC(C)C)cs1 (stereo not drawn) | -2.713
4 | CCN(CC(=O)N(C)C)C(=O)c1ccc(-c2nc(C)cs2)cc1 | 133.8
5 | Cc1cc(C(=O)NCC(C)C)c2c(C3CCCN3)noc2n1 (stereo not drawn) | 114.1
6 | Cc1cc(Cc2ccccc2C)cc(C2CCCNC2)n1 (stereo not drawn) | 111.5
7 | CC(=O)NCC(=O)N1CCC(c2cncc(Oc3cccnc3)n2)CC1 | 94.92
8 | CCn1c(C)nnc1CN(C)C1CCN(Cc2ccon2)C1 (stereo not drawn) | 7.959
9 | CCc1noc(CNc2cccc(C(=O)N3CCSCC3)c2)n1 | 10.06
10 | CCN1C[C@H]2CCN(C(=O)Cc3cccc(OC)c3)CC[C@H]2S1(=O)=O | 109.3
11 | Cc1cc(C(=O)Nc2cnn(CC(=O)NC3CCCC3)c2)c(C)s1 | 2.888
12 | COc1cc(CN(C)C(C)c2ccccn2)cc2c1OCO2 (stereo not drawn) | -21.63
13 | COc1ccc(CN(C)Cc2nc3c(cnn3C)c(=O)[nH]2)cc1OC | 10.06
14 | O=C(NC1CC2(CCN(CCO)CC2)c2ccccc21)c1ccncc1.O=C(O)C(F)(F)F.O=C(O)C(F)(F)F (stereo not drawn) | -8.101
15 | CCOCCN1CCN(Cc2nc(C3CC3)no2)CC1CC (stereo not drawn) | -17.64
16 | CCCc1cnc(C)nc1N1CCC(F)(F)CC1 | -3.547
17 | FC(F)(F)Oc1ccc(-c2noc([C@@H]3Cc4nc[nH]c4CN3)n2)cc1 | -8.285
18 | N[C@@H]1CC[C@H](C(=O)NCc2ccc3nonc3c2)C1 | -14.66
19 | O=C(NCc1cn2c(n1)CN(Cc1ccncc1)CC2)C1CCC1.O=C(O)C(F)(F)F.O=C(O)C(F)(F)F | -6.264
20 | CC(C)(C)NS(=O)(=O)c1cc(NC(=O)C2CC2)ccc1F | -6.714
21 | COCc1c(Br)cccc1NC(=O)CC(F)(F)F | -8.675
22 | Fc1ccc(CN2CCC(c3n[nH]c4nccnc34)CC2)cc1F | -10.9
23 | CN(C)C(=O)c1n[nH]c2c1CN(Cc1nccs1)CC2.O=C(O)C(F)(F)F | -9.505
24 | Cc1nc(CN2CCO[C@@H]3CN(C(=O)NC(C)C)CC[C@@H]3C2)cs1.O=C(O)C(F)(F)F | -13.31
25 | COCCc1ncc(CN2C[C@@H](C(=O)O)[C@H](C(C)C)C2)cn1 | -10.49
26 | CCC(O)CN1CCN(C(=O)c2sccc2C2CC2)CC1 (stereo not drawn) | 131.2
27 | CN(Cc1ccco1)C(=O)C1=NN(C)C(=O)CC1 | 140.7

Row | SMILES | Percent Effect [%]
28 | CN1CC2(CCN(C(=O)c3ccc4nonc4c3)CC2)CC1=O | -11.27
29 | CS(=O)(=O)c1ccc(NC(=O)NCc2ccc3c(c2)CCC3)cn1 | 2.355
30 | CCc1nccn1CCC(=O)N1CC(=O)N(c2ccccc2C)CC1C (stereo not drawn) | -5.04
31 | Cc1nc(C)n(CC2CCCN(c3ncnc4ccccc34)C2)n1 (stereo not drawn) | 143.5
32 | CC(C)CN1C(=O)CC[C@H]2CN(C(=O)c3ncc[nH]3)CC[C@H]21 | 5.326
33 | CC(c1cccc(-c2nccn2CCc2cn[nH]c2)c1)N(C)C (stereo not drawn) | 8.832
34 | COCCNC(=O)[C@H]1CN(Cc2scnc2C)C[C@H]2OCC[C@@H]12.O=C(O)C(F)(F)F.O=C(O)C(F)(F)F | -9.051
35 | CCN(Cc1nc2c(cnn2C)c(=O)[nH]1)c1cc(C)ccc1C | -12.64
36 | CN1CC(c2ccccc2)CC2(CCN(CC(=O)N(C)C)CC2)C1 (stereo not drawn) | -1.357
37 | Fc1ccc2[nH]c([C@H]3CCN(C4CCOCC4)C3)nc2c1 | -0.03029
38 | Cn1ncc(N2CCOC(CCNC(=O)NC(C)(C)C)C2)cc1=O (stereo not drawn) | 101.8
39 | Cc1cc(N(C)Cc2noc(C)n2)n2nc(C)c(C)c2n1 | 14.08
40 | COC(=O)COc1cccc(NS(=O)(=O)c2cc(C(=O)O)cs2)c1 | 15.7
41 | CC(C)Cn1cc(NC(=O)N2CCOC(c3ccccc3)C2)cn1 (stereo not drawn) | 2.646
42 | CC(C)c1cc(C(F)(F)F)n2nc(CCC(=O)O)nc2n1 | -4.305
43 | CN(Cc1ccccc1)CC1(O)CCCN(CCC2CCCCC2)C1=O (stereo not drawn) | -12.81
44 | CC(C)c1nc2n(n1)CC(NCC(=O)NCCC1=CCCCC1)CC2 (stereo not drawn) | -9.722
45 | Cn1c(CO)cnc1SC1CCCN(c2ccccc2F)C1=O (stereo not drawn) | -6.766
46 | CCC(C)N1CCc2c(C(=O)N(C)Cc3ccccn3)nn(C)c2C1 (stereo not drawn) | -11.92
47 | COC(=O)c1cc(NC2CCN(CC(F)(F)F)C2=O)ccc1C (stereo not drawn) | 1.107
48 | CC[C@H](C)Nc1nccc(-c2cnc3sccn3c2=O)n1 | 96.29
49 | CC(=O)N1CCN(c2cc(CCN)nc(C3CC3)n2)CC1.Cl | 89.11
50 | CN(C1CCCC1)C(C)(C)C(=O)NCCS(C)(=O)=O | 3.461
51 | CC(=O)N1CCC(Cc2nccnc2-c2c(C)n[nH]c2C)C1 (stereo not drawn) | 110.3
52 | COc1ccc(-c2nccnc2C2CCN(C(C)=O)CC2)cc1 | -14.84
53 | CCOC(=O)[C@]12CCCN(Cc3cccs3)C[C@H]1CN(CC(C)C)C2.O=C(O)C(F)(F)F.O=C(O)C(F)(F)F | 98.32
